Screens deposited in PubChem BioAssay by National Center for Advancing Translational Sciences (NCATS).
An excerpt weighted towards active compounds, which were near 7.5% of everything screened.
NPC1 promoter act = activates the NPC1 promoter; Huh7 NPC1 promoter luciferase reporter, 24 h; Potency, µM (highest dose often 9.22 µM), without a hit: top-dose activation, most hits filed as activators; 320,000 tested, 2.4% active; AID 485313; also: % of control where 0% means no effect; nearly all actives have a fitted effect of over 60% in size
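Luminescence from an NPC1 promoter-driven luciferase reporter in stably transfected Huh7 cells was measured after 24 h compound treatment at 37 °C, followed by 10 min ambient incubation with luciferase detection reagent.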
SMN2 splice up = SMN2 splice variant enhancement; AID 1458; HEK293 SMN2-luciferase splicing reporter, luminescence, 30-36 h; 210,000 tested, 2.8% active; Potency, µM (highest dose often 46.1 µM), without a hit: at the top dose activity change, positive = activation, hits mostly activators; also: % of control where 0% means no effect; nearly all actives have a fitted effect of over 55% in size
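HEK293 cells carry an SMN2 minigene-luciferase reporter in which exon 7 inclusion puts luciferase in frame. Cells were seeded at 2000 cells/well, attached for 10-12 hours, then exposed to compounds for 30-36 hours at 37C before ONE-Glo luminescence.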
FLuc modulator = inhibits or activates purified firefly luciferase, miR-21 counter-screen | P08659 | purified FLuc, Km substrates, luminescence inhibition | Potency, µM (series often up to 57.5 µM), for the others: at the top dose activity change, negative = inhibition, most hits filed as inhibitors | 360,000 tested, 6.9% active | AID 588342;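 also: plate controls were vehicle for no effect and reference inhibitor for full effect; nearly all actives have a fitted effect of over 55% in size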
Target sequence (P08659 whole entry, looked up): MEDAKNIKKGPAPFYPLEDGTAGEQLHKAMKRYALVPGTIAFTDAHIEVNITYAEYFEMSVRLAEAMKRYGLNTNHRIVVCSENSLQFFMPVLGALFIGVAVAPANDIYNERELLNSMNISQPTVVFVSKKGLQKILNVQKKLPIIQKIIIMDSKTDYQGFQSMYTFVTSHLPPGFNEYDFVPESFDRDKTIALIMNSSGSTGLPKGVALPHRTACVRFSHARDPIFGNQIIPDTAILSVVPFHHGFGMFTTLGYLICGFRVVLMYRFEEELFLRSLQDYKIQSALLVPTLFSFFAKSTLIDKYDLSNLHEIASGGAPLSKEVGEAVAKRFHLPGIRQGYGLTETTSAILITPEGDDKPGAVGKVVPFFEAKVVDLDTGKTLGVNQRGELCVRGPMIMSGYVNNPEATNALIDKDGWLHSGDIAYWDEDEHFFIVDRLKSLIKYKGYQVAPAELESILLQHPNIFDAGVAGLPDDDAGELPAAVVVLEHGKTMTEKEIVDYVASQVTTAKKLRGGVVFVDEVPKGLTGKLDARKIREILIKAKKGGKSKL
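Purified P. pyralis luciferase, 10 nM final, with Km-level 10 uM D-luciferin and 10 uM ATP in 50 mM Tris acetate pH 7.5, 10 mM Mg acetate, 0.01% Tween-20, 0.05% BSA; 6-point qHTS titration about 60 µM downward; luminescence read.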
Rab9 prom act = activates the Rab9 promoter; Huh7 Rab9 promoter-luciferase reporter, luminescence, 24 h; Potency, µM (series often up to 9.22 µM), for the others: at the top dose activation, negative = inhibition, actives largely listed as activators; 320,000 tested, 2.8% active; also: % of control where 0% means no effect; nearly all actives have a fitted effect of over 60% in size
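Cells were plated at 1500 per well in reduced-serum medium with 10% FBS and left 2 h. Compound in DMSO was then added for 24 h at 37 °C. Reporter signal was read by luminescence after 10 min with luciferase detection reagent.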
ELG1 genotox = genotoxicity induction in ELG1-luciferase HEK293T cells. HEK293T ELG1-luciferase reporter, luminescence, 16 h. Potency, µM (titrated, usually from 46 µM), without a hit: top-dose activity change, positive = activation, most hits filed as activators. 330,000 tested, 1.3% active. AID 504466; also: % of control where 0% means no effect; nearly all actives have a fitted effect of over 60% in size
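Quantitative HTS format in 1536-well plates. HEK293T ELG1-luciferase reporter cells receive test compound and are incubated 16 hr at 37 °C, 5% CO2; ONE-Glo added, 30 min room temperature, then luminescence read.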
Active calls of the source: *; ? = inconclusive; nt = not tested or not shown; [ ] = dose if it differs, or a comment. Calls follow the shape of the dose curve; as a rule, active = well fitted curve in the direction sought with a large enough effect; inconclusive = small, poorly fitted or top-dose-only effect, or another doubt; inactive = no such curve, though single readings can be large; an effect the other way counts as inactive or inconclusive. Potency is read from the fitted curve at half-maximal effect.

SMILES | NPC1 promoter act | SMN2 splice up | FLuc modulator | Rab9 prom act | ELG1 genotox
COc1cc(SC)ccc1C(=O)NCCc1ccccc1 | 3.5µM* | 10µM* | 6µM* | 3.5µM* | ?
O=C(NCCc1csc(-c2cccnc2)n1)c1ccccc1Br | 1% | nt | 17µM* | -2% | -5%
O=C(Nc1ccc(-c2cn3c(n2)SCC3)cc1)c1ccc2ccccc2n1 | 21% | 19% | 19µM* | 8% | -12%
COc1ccc2c(c1)Cc1sc(NC(=O)c3cccc(Cl)c3)nc1-2 | nt | nt | -2% | nt | nt
O=C(Cc1ccccc1[N+](=O)[O-])N1CCN(S(=O)(=O)c2ccccc2)CC1 | 1% | nt | -1% | 1% | -3%
CCOc1ccccc1NC(=O)c1ccc2c(c1)C(=O)N(CC1CCCO1)C2=O (stereo not given) | -8% | nt | 6% | 0% | 2%
CC1(C)CC(NS(=O)(=O)c2ccc(F)cc2)CC(C)(C)N1 | -4% | nt | 0% | -2% | 1%
Cc1ccc(S(=O)(=O)NC(CC(C)C)C(=O)NCC(c2ccco2)N2CCCCC2)cc1 (stereo not given) | 0% | nt | 19µM* | 1% | ?
CCc1ccc(NC(=O)[C@H](C)NC(=O)C2CCN(C(=O)[C@@H](NC(=O)OC(C)(C)C)C(C)C)CC2)cc1 | 18% | nt | 21µM* | 15% | 7%
NC(=S)n1[nH]c(-c2ccc([N+](=O)[O-])cc2)c(N=Nc2ccc(Cl)cc2)c1=O | -40% | -47% | -13% | -53% | -10%
Cc1ccc(N(CC(=O)N2CCN(c3cccc(C)c3C)CC2)S(=O)(=O)c2c(C)nn(C)c2C)cc1 | nt | -50% | -8% | nt | nt
Cc1ccc(S(=O)(=O)NC(=O)Nc2ccc(N(C)C)cc2)cc1 | 5% | nt | 24µM* | ? | ?
O=c1[nH]nc(SCc2nc3ccccc3s2)n1C1CC1 | 10% | ? | 24µM* | ? | 21µM*
O=C(N1CCCC1)N1CCN(c2ncnc3c(-c4ccc(Cl)cc4)nsc23)CC1 | 22% | ? | 17µM* | 11% | ?
COc1ccc(N=C2S/C(=C\c3cc(C)n(C)c3C)C(=O)N2C)cc1 | -4% | -14% | 0% | 0% | 10%
S=C(Nc1nc2c(s1)CCCC2)NC1CC1 | ? | nt | 12µM* | 2.5µM* | ?
O=C1C/C(=C\c2c(F)cccc2Cl)N2CCC1CC2 | -2% | -1% | 5% | 1% | 4%
S=C(NCCc1ccccc1)NC1CCC(NC(=S)NCCc2ccccc2)CC1 (stereo not given) | -3% | 23% | -1% | -3% | 12%
COc1ccc2nc(SCC(=O)Nc3ccc4[nH]c(=O)[nH]c4c3)[nH]c2c1 | 1% | nt | 15µM* | -2% | -2%
CC(NC(=O)CCc1nnc(-c2ccc(-c3ccccc3)cc2)o1)c1nc2ccccc2[nH]1 (stereo not given) | 27% | nt | 11µM* | 10% | -8%
COc1ccccc1/C=C/c1nc2ccccc2n1C(C)C | nt | ? | 3.4µM* | nt | nt
CC(NS(=O)(=O)c1ccc(OCC(=O)NCc2ccccn2)cc1)c1ccccc1 (stereo not given) | -1% | nt | 0% | 3% | 1%
Cc1ccc(C)c(N2CCN(C(=O)c3cccn4c(=O)c5ccccc5nc34)CC2)c1 | nt | nt | -7% | nt | nt
O=C(Nc1ccc(C(=O)N2CCCC2)cc1)c1ccccc1[N+](=O)[O-] | -9% | 4% | 1% | -5% | -1%
Cn1c(=O)[nH]c(=O)c2c1nc(Br)n2CCCO | 1% | -7% | 2% | -5% | 2%
SMILES | NPC1 promoter act | SMN2 splice up | FLuc modulator | Rab9 prom act | ELG1 genotox
COc1ccccc1C(=O)Nc1nc2ccccc2s1 | 2.2µM* | nt | 0.11µM* | ? | ?
O=C(NCCc1cn[nH]c1)C1CCC(=O)N(CCc2cccc(F)c2)C1 (stereo not given) | 0% | nt | 3% | 0% | -4%
Clc1ccc(-c2noc(/C=C/c3ccccc3)n2)cc1 | 27% | nt | ? | 24% | ?
C/C(=N/OCc1ccc(Br)cc1)c1ccccn1 | 4µM* | 14µM* | 3µM* | 2.5µM* | 4.6µM*
COc1ccc(CC(=O)N/N=C(\C)c2cccnc2)cc1 | -1% | nt | 2% | 3% | 4%
O=C(c1ccc(S(=O)(=O)N2CCOCC2)cc1)N(c1cccc(Cl)c1)C1C=CS(=O)(=O)C1 (stereo not given) | -5% | -32% | -1% | -9% | 2%
COc1cccc(OCc2nc3ccccc3c(=O)n2N)c1 | 12% | ? | ? | ? | ?
O=C(Nc1cccc(F)c1)c1cc(S(=O)(=O)N2CCOCC2)cs1 | -4% | nt | 0% | -9% | -9%
CCCC(=O)Nc1c2c(nn1-c1ccc(F)cc1)CS(=O)(=O)C2 | -6% | nt | -1% | 1% | -2%
Cc1cc(/C=C2\SC(=O)N(CC(=O)Nc3ccccc3F)C2=O)c(C)n1C | 1% | 0% | 1% | -13% | -7%
COc1cc2ccccc2cc1C(=O)Nc1cccc(-c2nc3cc(C)ccc3o2)c1C | nt | -6% | -7% | nt | nt
C/C(=N\NC(=O)c1ccn(C)n1)c1ccco1 | ? | nt | 17µM* | 2.5µM* | 16µM*
Cc1cc(-c2nc3cccnc3s2)ccc1NS(=O)(=O)c1cccs1 | ? | nt | 13µM* | 1.6µM* | ?
O=C(O)CC(NC(=O)c1sc2ccccc2c1Cl)c1ccc(OC2CCCC2)cc1 (stereo not given) | -2% | -27% | 15µM* | 8% | 2%
CCCOc1ccc(NC(=O)c2cc3cc(C)ccc3[nH]2)cc1 | 1.8µM* | nt | -9% | ? | 10%
COc1ccc(NS(=O)(=O)c2ccc3oc(SC)nc3c2)cc1 | -4% | nt | 0% | -1% | -8%
Cc1ccc2sc(NC(=O)CSc3nc(C)cc(C)c3C#N)nc2c1 | ? | 2.5µM* | 3.8µM* | 28% | ?
COc1cccc(-c2nnc(-c3ccccc3NC(=O)c3ccc(C(C)(C)C)cc3)o2)c1 | -2% | nt | 2.4µM* | 14% | 3%
O=C(NCC1CCCO1)c1sc2ccccc2c1Cl (stereo not given) | ? | 13µM* | 19µM* | ? | ?
COc1ccc(S(=O)(=O)N2CCCCCC2)cc1C(=O)N(C)Cc1ccccc1F | 0% | nt | 4% | -5% | -2%
Cc1ccc2oc(-c3ccc(C)c(NC(=O)c4ccc(-c5ccccc5[N+](=O)[O-])o4)c3)nc2c1 | nt | -24% | 11µM* | nt | nt
COc1cccc(C(=O)/C=C/Nc2ccc(NC(C)=O)cc2)c1 | ? | 13µM* | 9.5µM* | 4µM* | ?
Cc1ccc(Nc2nnc(SCC(=O)Nc3ccc(S(=O)(=O)N4CCOCC4)cc3)s2)cc1 | 7% | 6% | 3µM* | 19% | ?
Cc1c(C(=O)Nc2cccc([N+](=O)[O-])c2)cnn1-c1ccccc1 | 2.8µM* | nt | 9.5µM* | 2.5µM* | ?
CCOc1cc2[nH]c(=S)n(CC3CCCO3)c(=O)c2cc1OCC (stereo not given) | -2% | 10% | -11% | -4% | -5%
SMILES | NPC1 promoter act | SMN2 splice up | FLuc modulator | Rab9 prom act | ELG1 genotox
O=C(NC(=S)NNC(=O)c1cc2ccccc2cc1O)c1ccco1 | 13% | -4% | 17µM* | 0% | 3%
O=C(NCCCN1CCOCC1)c1ccc(S(=O)(=O)Nc2ccccc2F)cc1 | -1% | nt | -1% | 8% | -2%
O=C(Nc1ccc2oc(-c3ccccc3)nc2c1)c1ccc2c(c1)OCCO2 | 0% | -46% | 5.4µM* | 18% | -11%
COC(=O)c1c(NC(=O)c2cccs2)sc2c1CCC(C)C2 (stereo not given) | ? | 15% | 11µM* | ? | 15%
c1ccc(-c2cn3c(n2)SCC3)cc1 | 17% | 22% | ? | 21% | 8%
COc1ccccc1N1CCN(S(=O)(=O)c2ccc(-c3ccno3)cc2OC)CC1 | nt | nt | -4% | nt | nt
